For some assays here: Entries with a potency or affinity are not part of this list.
Key:
Design in all cases: scale not given: direction of the effect not stated beside the values
[1] = target: Protein translocase subunit SecA (Escherichia coli (strain K12)) (UniProt P10408); assay: Assay to Identify E. coli SecA ATPase Inhibitors; format: functional; conditions: 30 µM
[2] = target: T1, Ubiquitin-activating enzyme e1, putative (Leishmania donovani (strain BPK282A1)) (UniProt E9BSI1); assay: Leishmania donovani Ubiquitin Activating Enzyme (LdE1); format: functional; conditions: 30 µM
T1 sequence (whole entry): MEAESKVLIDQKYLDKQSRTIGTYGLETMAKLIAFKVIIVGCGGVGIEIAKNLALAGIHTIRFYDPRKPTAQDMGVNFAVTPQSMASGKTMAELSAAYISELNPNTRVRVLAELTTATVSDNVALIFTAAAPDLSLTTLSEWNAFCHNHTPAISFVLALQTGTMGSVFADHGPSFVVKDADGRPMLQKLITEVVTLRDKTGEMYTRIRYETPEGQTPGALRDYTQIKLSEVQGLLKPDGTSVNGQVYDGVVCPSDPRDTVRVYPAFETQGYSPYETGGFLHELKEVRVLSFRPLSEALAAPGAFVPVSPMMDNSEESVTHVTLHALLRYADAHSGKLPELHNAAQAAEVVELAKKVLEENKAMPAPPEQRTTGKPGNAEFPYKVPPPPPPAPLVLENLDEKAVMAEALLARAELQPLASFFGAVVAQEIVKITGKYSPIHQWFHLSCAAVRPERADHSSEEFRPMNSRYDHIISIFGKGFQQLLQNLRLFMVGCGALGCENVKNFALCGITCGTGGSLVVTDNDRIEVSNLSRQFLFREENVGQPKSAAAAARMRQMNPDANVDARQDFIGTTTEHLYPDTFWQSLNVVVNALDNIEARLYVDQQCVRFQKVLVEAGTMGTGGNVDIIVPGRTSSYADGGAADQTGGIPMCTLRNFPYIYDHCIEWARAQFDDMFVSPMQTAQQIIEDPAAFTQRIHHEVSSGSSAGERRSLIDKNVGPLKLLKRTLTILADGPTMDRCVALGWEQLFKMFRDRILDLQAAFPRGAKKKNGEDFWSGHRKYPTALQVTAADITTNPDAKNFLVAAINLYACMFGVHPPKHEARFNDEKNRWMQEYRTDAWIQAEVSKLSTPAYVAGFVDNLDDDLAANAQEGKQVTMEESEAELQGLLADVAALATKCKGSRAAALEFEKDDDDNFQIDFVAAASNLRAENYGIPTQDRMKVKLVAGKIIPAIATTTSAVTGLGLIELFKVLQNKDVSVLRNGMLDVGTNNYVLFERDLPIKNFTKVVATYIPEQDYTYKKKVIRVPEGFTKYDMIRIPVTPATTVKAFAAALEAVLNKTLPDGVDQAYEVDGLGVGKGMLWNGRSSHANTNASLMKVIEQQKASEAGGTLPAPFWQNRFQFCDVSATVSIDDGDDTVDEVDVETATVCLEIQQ

[3] = target: AMP-activated protein kinase, AMPK (Homo sapiens) (UniProt P54646+O43741+P54619+Q9UGJ0+Q9Y478+Q13131+Q9UGI9); assay: AMP-dependent Kinase enzyme assay. An in vitro enzyme assay that detects ADP turnover that is directly proportional to AMPK activity. This uses naive AMPK that is activated during the assay with MK-8722; format: functional; conditions: 30 µM
[4] = target: Sialic acid-binding Ig-like lectin 9 (Homo sapiens) (UniProt Q9Y336); assay: Hs-Siglec9 ALPHAscreen SOP 20170721; conditions: 10 µM
Sequence of Sialic acid-binding Ig-like lectin 9 (Homo sapiens) (Q9Y336 whole entry): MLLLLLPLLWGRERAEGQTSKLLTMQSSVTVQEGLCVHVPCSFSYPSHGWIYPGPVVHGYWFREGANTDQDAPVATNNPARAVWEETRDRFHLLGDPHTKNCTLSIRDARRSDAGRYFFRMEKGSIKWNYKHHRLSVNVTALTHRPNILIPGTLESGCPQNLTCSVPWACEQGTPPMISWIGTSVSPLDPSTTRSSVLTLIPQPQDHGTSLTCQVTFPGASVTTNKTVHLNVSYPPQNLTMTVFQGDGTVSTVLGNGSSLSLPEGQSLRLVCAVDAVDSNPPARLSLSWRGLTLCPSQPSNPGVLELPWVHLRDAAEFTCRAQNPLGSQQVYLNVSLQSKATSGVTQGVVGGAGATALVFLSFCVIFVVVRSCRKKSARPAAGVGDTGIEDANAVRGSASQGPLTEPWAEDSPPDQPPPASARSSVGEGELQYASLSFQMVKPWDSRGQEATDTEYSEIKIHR

Trypanosoma cruzi = assay: Trypanosoma cruzi phosphomannomutase and mannose-1-phosphate guanylyltransferase assay; format: functional; conditions: 10 µM
[5] = target: T2, Arginase-2, mitochondrial (Homo sapiens) (UniProt P78540); assay: in vitro enzyme assay to detect the production of urea directly proportional to the activity of Arginase II; format: functional; conditions: 33.3 µM; further: in the data most compounds retested in dose-response had high values
T2 sequence (whole entry): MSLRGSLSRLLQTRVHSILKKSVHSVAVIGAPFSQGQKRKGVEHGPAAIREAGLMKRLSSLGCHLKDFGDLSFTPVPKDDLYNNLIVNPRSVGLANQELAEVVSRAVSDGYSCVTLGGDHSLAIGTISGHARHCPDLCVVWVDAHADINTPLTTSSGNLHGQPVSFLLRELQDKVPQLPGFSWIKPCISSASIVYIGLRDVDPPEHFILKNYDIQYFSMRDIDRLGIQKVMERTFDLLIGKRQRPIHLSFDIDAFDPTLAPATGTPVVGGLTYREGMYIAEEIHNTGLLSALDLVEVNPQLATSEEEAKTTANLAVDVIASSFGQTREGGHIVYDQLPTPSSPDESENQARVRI

[6] = target: T3, Proteasome subunit beta (Trypanosoma cruzi) (UniProt O96673); assay: Trypanosoma cruzi proteasome chymotrypsin-like activity (TcProtChymo) assay.; further: in the data most compounds retested in dose-response had high values; format: functional; conditions: 9.37 µM
T3 sequence (whole entry): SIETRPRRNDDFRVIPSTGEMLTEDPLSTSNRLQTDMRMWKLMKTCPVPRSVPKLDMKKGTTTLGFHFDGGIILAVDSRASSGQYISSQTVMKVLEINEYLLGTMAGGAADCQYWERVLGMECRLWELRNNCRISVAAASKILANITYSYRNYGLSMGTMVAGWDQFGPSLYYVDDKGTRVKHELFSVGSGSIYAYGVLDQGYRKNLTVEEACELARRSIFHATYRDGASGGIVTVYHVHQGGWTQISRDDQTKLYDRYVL

Homo sapiens = species on record: Homo sapiens; assay: To identify inhibition of the IFN signalling (Jak-Stat) pathway via expression of an eGFP reporter gene under the control of an IFN-stimulated response element (ISRE) containing MxA promoter.; format: functional; conditions: 30 µM
[7] = target: T4, Tyrosyl-tRNA synthetase, putative (Trypanosoma cruzi (strain CL Brener)) (UniProt Q4DSP6); assay: Trypanosoma cruzi tyrosyl tRNA synthetase (TcYRS) _High Tyrosine SOP; format: functional; conditions: 30 µM; further: in the data most compounds retested in dose-response had high values
T4 sequence (whole entry): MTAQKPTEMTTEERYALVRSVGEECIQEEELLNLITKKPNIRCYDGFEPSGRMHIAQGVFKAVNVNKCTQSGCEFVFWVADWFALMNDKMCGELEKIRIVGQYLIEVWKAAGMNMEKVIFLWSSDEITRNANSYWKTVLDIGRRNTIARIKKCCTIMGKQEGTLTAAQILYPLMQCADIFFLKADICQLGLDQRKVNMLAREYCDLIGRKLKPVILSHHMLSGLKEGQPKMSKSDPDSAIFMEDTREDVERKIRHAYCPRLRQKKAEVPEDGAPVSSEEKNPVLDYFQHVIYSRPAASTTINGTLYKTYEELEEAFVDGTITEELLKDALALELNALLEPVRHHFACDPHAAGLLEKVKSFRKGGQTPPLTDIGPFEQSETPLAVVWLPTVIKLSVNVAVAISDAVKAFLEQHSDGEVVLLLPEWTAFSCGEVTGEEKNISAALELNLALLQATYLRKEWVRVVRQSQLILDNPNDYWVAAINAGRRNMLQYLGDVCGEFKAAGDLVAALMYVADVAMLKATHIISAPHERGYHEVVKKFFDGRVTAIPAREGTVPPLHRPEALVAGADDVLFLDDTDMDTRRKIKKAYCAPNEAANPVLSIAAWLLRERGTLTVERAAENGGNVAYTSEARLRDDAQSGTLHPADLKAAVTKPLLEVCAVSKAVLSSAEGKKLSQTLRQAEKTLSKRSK

[8] = target: T4, Tyrosyl-tRNA synthetase, putative (Trypanosoma cruzi (strain CL Brener)); assay: Trypanosoma cruzi tyrosyl tRNA synthetase (TcYRS) SOP; format: functional; conditions: 30 µM
[9] = target: Chromo domain-containing protein 1 (Saccharomyces cerevisiae (strain ATCC 204508 / S288c) (Baker's yeast)) (UniProt P32657); assay: ScCHD-1 Enzyme Inhibition Assay; format: functional; conditions: 30 µM; further: in the data most compounds retested in dose-response had high values
Sequence of Chromo domain-containing protein 1 (Saccharomyces cerevisiae (strain ATCC 204508 / S288c) (Baker's yeast)) (P32657 whole entry, the tested form may be a part): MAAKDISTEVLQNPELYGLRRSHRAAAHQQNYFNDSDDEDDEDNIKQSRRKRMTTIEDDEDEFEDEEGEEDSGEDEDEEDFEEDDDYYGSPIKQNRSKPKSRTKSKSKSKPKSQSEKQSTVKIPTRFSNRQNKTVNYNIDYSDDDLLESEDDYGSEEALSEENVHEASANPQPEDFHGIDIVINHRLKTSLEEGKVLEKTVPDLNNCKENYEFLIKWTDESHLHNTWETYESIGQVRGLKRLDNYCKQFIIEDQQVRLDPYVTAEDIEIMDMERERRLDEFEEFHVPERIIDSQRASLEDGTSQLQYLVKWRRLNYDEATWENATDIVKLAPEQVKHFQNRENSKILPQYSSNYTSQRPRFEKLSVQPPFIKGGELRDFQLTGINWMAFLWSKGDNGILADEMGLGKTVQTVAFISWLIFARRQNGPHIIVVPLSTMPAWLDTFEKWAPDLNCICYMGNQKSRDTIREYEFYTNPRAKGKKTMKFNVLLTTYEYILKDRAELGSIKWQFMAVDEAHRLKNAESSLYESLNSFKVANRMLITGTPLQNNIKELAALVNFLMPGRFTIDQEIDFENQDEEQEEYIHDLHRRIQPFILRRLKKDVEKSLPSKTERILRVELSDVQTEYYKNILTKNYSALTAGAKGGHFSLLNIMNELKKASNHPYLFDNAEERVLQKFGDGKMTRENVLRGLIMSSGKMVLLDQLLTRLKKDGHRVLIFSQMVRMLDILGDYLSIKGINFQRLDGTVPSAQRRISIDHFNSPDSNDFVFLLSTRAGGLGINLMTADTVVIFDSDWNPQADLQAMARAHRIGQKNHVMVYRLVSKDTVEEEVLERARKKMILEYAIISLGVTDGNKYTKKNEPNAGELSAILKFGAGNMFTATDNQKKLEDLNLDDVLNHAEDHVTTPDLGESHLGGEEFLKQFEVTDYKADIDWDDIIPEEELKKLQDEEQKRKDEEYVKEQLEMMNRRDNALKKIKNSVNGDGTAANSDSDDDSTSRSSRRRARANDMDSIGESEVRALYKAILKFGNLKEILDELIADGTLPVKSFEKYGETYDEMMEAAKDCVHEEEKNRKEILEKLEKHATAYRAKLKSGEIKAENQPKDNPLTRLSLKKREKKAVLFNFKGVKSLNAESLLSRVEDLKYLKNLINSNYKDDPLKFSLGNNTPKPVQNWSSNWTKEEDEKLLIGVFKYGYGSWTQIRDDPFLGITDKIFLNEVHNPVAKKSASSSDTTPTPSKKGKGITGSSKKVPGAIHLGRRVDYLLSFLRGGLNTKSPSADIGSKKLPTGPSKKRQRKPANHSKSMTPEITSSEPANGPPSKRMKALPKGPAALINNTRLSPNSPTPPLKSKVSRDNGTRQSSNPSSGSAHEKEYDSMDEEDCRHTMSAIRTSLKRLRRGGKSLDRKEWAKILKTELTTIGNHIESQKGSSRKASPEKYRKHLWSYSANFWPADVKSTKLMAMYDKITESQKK

Sequence of Protein translocase subunit SecA (Escherichia coli (strain K12)) (P10408 whole entry): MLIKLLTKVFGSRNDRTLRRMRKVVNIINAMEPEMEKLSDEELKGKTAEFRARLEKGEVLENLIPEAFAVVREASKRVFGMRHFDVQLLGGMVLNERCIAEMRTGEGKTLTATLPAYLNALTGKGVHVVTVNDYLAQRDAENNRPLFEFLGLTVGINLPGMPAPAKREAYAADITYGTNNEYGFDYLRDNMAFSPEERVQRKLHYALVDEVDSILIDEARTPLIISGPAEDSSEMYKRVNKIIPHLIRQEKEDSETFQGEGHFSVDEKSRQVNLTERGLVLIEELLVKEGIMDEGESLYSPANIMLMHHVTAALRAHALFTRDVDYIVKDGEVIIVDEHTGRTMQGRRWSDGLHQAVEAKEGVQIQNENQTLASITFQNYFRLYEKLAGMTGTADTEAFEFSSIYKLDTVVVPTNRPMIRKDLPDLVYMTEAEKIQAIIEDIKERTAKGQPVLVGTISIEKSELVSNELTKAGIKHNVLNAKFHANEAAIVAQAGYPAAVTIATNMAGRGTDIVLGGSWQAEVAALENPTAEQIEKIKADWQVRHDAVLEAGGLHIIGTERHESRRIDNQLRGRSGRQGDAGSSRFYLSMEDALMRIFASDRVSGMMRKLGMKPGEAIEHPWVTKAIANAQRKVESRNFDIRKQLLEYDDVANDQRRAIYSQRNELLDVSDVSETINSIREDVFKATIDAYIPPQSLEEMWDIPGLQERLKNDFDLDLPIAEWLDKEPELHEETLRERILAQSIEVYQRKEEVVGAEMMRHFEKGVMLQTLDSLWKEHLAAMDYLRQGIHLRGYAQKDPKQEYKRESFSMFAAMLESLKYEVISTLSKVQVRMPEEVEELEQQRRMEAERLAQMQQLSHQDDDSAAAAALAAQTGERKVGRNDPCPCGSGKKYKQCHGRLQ

Row | SMILES | Percent Effect [1] [%] | Percent Effect [2] [%] | Percent Effect [3] [%] | Percent Effect [4] [%] | Percent Effect (Trypanosoma cruzi) [%] | Percent Effect [5] [%] | Percent Effect [6] [%] | Percent Effect (Homo sapiens) [%] | Percent Effect [7] [%] | Percent Effect [8] [%] | Percent Effect [9] [%]
1 | NC(=O)C1CN(C(=O)Nc2ccccc2SC(F)(F)F)CCO1 (configuration not stated) | -2.59 | 10.8 | -2.48 | 12.1 | 7.15 | -1.29 | 4.31 | 9.57 | 5.94 | 18.3 | -7.87
2 | CC(C)NC(=O)N1CCN(CC2CC2)CC2(CC(=O)N(C)C2)C1 (configuration not stated) | 0.576 | -10.8 | 3.4 | -6.25 | 0 | 1.25 | 7.02 | -5.18 | 82.2 | -6.1 | 16.8
3 | CCOc1nc2cccnc2n(CC(=O)NCCOC)c1=O | -0.937 | 23.4 | 3.02 | -0.135 | 3.85 | -1.94 | 10.4 | 3.76 | 3.17 | 11.5 | -9.72
4 | Cc1nn(CC(=O)N2CCCCC2Cn2cccn2)c(C)c1Cl (configuration not stated) | -2.25 | 2.7 | 0.616 | -1.03 | -4.3 | 2.92 | 14.4 | 7.18 | 1.98 | 13.4 | -2.37
5 | CN(CCC#N)C(=O)CCOc1cccc(F)c1 | -2.84 | 10.5 | 0.343 | -8.13 | -0.876 | -4.73 | 10.3 | 20.8 | 3.19 | 10.4 | -3.22
6 | CN(C)CCN1CCOCC2(C1)CN(Cc1ccsc1)CCO2 (configuration not stated) | -4.22 | 5.33 | 14.3 | 0.643 | -2.56 | 4.89 | 4.67 | -0.367 | 4.25 | 8.97 | -3.51
7 | CCS(=O)(=O)N(C)c1ccc(C(=O)N2CCCC(C)C2)cc1 (configuration not stated) | -2.45 | 4.17 | -4.69 | 15.7 | 3.4 | 0.883 | 0.351 | 4.06 | -1.05 | 5.13 | -1.93
8 | CN(CCC(F)(F)F)C(=O)C1CCCN1C(=O)OC(C)(C)C (configuration not stated) | -3.42 | 2.74 | 0.924 | -4.88 | 2.15 | 2.27 | -2.31 | -3.94 | 3.23 | 2.5 | -0.543
9 | O=C(CC1CN(Cc2ccccc2)CCO1)NC1CCCC1 (configuration not stated) | -6.09 | 24.3 | -1.42 | 7.65 | 7.62 | 8.33 | 7.35 | 15.4 | 7.92 | 23.2 | -6.96
10 | O=C(CCCc1ccc(F)cc1)N1C[C@@H](CN2CCOCC2)[C@@H](CO)C1 | -3.25 | 8.22 | -1.01 | -3.8 | -1.57 | 1.82 | 13.7 | -3.47 | 7.53 | 12.5 | -5.62
11 | Cc1nc(C)c(CC(=O)N2C[C@H]3CC[C@@H]2CN(C(=O)N(C)C)C3)c(=O)[nH]1 | -12.8 | 0 | -2.11 | -2.97 | -5.18 | -1.74 | -2.49 | 26.8 | -1.07 | -1.24 | -2.75
12 | CC(=O)N1CCC2(CC1)CC[C@@]1(C(=O)N(C)C)CN(S(C)(=O)=O)C[C@@H]21 | 0.456 | 18.9 | -1.01 | 10.2 | 2.83 | 12.7 | 4.38 | 28.4 | 3.23 | 18.5 | -8.55
13 | Cc1cc(C)n(CC2CCCCN2CC(=O)Nc2cccnc2)n1 (configuration not stated) | -6.69 | 13.3 | -13.7 | 36.3 | 9.25 | 12.5 | -1.74 | 6.67 | 0.546 | 16.1 | -6.32
14 | Cn1nc(C2CCCN(Cc3ccsc3)C2)c2nccnc21 (configuration not stated) | -0.97 | 9.46 | 11.9 | -2.94 | -2.37 | -0.696 | 4.68 | 3.34 | 1.07 | 6.49 | -19.8
15 | Oc1cc(CCC2CCCCN2)cc(-c2ccncc2)c1 (configuration not stated) | -5.49 | 0 | -8.16 | 0.305 | -3.92 | 0.909 | 20.1 | 1.09 | 2.15 | 7.5 | -3.03
16 | Cc1cccc(CCC(=O)N2CCCC(c3cc(C(N)=O)[nH]n3)C2)c1 (configuration not stated) | -1.48 | -18.9 | 4.97 | 8.55 | 6.13 | -10 | 0.36 | 9.14 | 0.493 | 11.1 | -8.73
17 | CN(Cc1cnn(C)c1)C(=O)c1ccc(=O)n(C)n1 | -3.21 | 7.89 | 2.81 | -2.3 | 5.16 | -5.92 | 12.9 | 9.62 | 6.38 | 10.4 | -4.41
18 | O=C(Nc1ncn(CC(=O)N2CCCCCC2)n1)C1CCCO1 (configuration not stated) | -2.31 | 7.89 | 0.569 | 1.68 | -6.39 | 4.6 | 1 | 17.6 | 2.45 | 9.76 | -1.04
19 | O=S1(=O)C[C@@H]2[C@H](C1)N(Cc1ncc[nH]1)CCN2CC1CC1 | -2.38 | 0 | -1.5 | -1.31 | -3.28 | 1.43 | 3.45 | 1.15 | 5.82 | 14.6 | -2.92
20 | c1cc(CNCc2ccc3c(c2)CCO3)cc(N2CCOCC2)n1 | -6.07 | 5.41 | -3.9 | -3.3 | -3.03 | 0.744 | 6.27 | 2.63 | 2.15 | 6.17 | -4.71
21 | CCc1ncc2c(n1)CN(Cc1nnc(C)o1)CC2 | -0.796 | 2.74 | -74 | 3.02 | 6.07 | 6.82 | 4.26 | -5.4 | 4.3 | 7.5 | -6.64
22 | O=C(COc1coc(CN2CCCC2)cc1=O)NCc1ccccc1Cl | -2.51 | 1.33 | 5.09 | 5.58 | 0.393 | -1.94 | 7.02 | -13.6 | 6.35 | 10.3 | 0.789

— ChEMBL document CHEMBL3988442, “University of Dundee, Small-Polar-MMV Screening Library” (2021)
